In all, about 9,900 sequences were measured (“r (bound/input frequency ratio)”: median about 0.7, highest 2% from about 6.5 on). The sample as a whole holds a higher share of the highest values than the screen did.

To fix the notation:
B1: ENSMUSG00000061578.273|Ksr2 (ssRNA)
RNA: GGGAGUUCUACAGUCCGACGAUCGCUUCGAUAUCCGCAUGCUAGGCCCUGGGCUCCAGAGUCGCUGAAGACCACUCUCCACAGCAGCUGUAACCCCAUCUAACAAGCCCUGUUCUGGAUAUAUCUCUGUGGCCAGGGCUGGACUGAGACUGACCCCCUCCUACUAAGCAUCUUAGAGUUUCUCUUUUCUCUUUAAUUGCAUCAGGACCCCUUUGGUCCAUGUACCCCGGUCUCUGUCACAUGCCUUUGUAUCUUGGAGGAAGUAAGAGAGGAGAGAGCCAGGGAGGGCUGAAGCUCUGGGACCCUCUUGCGGUCGCACUAGUGUGGAAUUCUCGGGUGUCAAGG
B2: ENSMUSG00000058297.297|Spock2|59:64 (ssRNA)
RNA: GGGAGUUCUACAGUCCGACGAUCGCUUCGAUAUCCGCAUGCUAUGAGAGAGAGAAUACCCGAGGGCCACCCUGAUGCCCAGGAAGAGUGAGGGCAGCCCCCACACACGUGGAAGAGGCUGGGCAGCUAGCUACUGGGGACCUUGUGCUGAGGCUUCCAGGACAAAGCCCCAGUCUGGCUCUCCCCCAGCCUCUCAGGGGCACUGGCUGGUCACAUCCACUGAGUAUUGAUCGGUUGGACUUUAGGGAAGAGCCUCCUCCUUCCCAUUCCUUUCUGCCACCCUGGAAUGGCCACCUUAAUCGUCCUCUUGCGGUCGCACUAGUGUGGAAUUCUCGGGUGUCAAGG
B3: ENSMUSG00000058297.286|Spock2|1:6;125:130 (ssRNA)
RNA: GGGAGUUCUACAGUCCGACGAUCGCUUCGAUAUCCGCAUGCUAACACACAGAGAGAGAGAGAGAGAGAGAGAGAGAGAGAGAGAGAAAGAGAGAGAGAAUGAGAGAGAAUGAGAGAGAGAAUACCCGAGGGCCACCCUGAUGCCCAGGAAGAGUGAGGGCAGCCCCCACACACGUGGAAGAGGCUGGGCAGCUAGCUACUGGGGACCUUGUGCUGAGGCUUCCAGGACAAAGCCCCAGUCUGGCUCUCCCCCAGCCUCUCAGGGGCACUGGCUGGUCACAUCCACUGAGUAUUGAUCGGUUGGCUCUUGCGGUCGCACUAGUGUGGAAUUCUCGGGUGUCAAGG
B4: ENSMUSG00000058297.285|Spock2|1:12;131:136 (ssRNA)
RNA: GGGAGUUCUACAGUCCGACGAUCGCUUCGAUAUCCGCAUGCUAACACACACACACAGAGAGAGAGAGAGAGAGAGAGAGAGAGAGAGAGAGAAAGAGAGAGAGAAUGAGAGAGAAUGAGAGAGAGAAUACCCGAGGGCCACCCUGAUGCCCAGGAAGAGUGAGGGCAGCCCCCACACACGUGGAAGAGGCUGGGCAGCUAGCUACUGGGGACCUUGUGCUGAGGCUUCCAGGACAAAGCCCCAGUCUGGCUCUCCCCCAGCCUCUCAGGGGCACUGGCUGGUCACAUCCACUGAGUAUUGAUCCUCUUGCGGUCGCACUAGUGUGGAAUUCUCGGGUGUCAAGG
B5: ENSMUSG00000058297.284|Spock2|1:18;137:142 (ssRNA)
RNA: GGGAGUUCUACAGUCCGACGAUCGCUUCGAUAUCCGCAUGCUAACACACACACACACACACAGAGAGAGAGAGAGAGAGAGAGAGAGAGAGAGAGAGAAAGAGAGAGAGAAUGAGAGAGAAUGAGAGAGAGAAUACCCGAGGGCCACCCUGAUGCCCAGGAAGAGUGAGGGCAGCCCCCACACACGUGGAAGAGGCUGGGCAGCUAGCUACUGGGGACCUUGUGCUGAGGCUUCCAGGACAAAGCCCCAGUCUGGCUCUCCCCCAGCCUCUCAGGGGCACUGGCUGGUCACAUCCACUGAGUACUCUUGCGGUCGCACUAGUGUGGAAUUCUCGGGUGUCAAGG
B6: ENSMUSG00000028439.112|Fam219a|120:124 (ssRNA)
RNA: GGGAGUUCUACAGUCCGACGAUCGCUUCGAUAUCCGCAUGCUACAAAGGGAUACUGUCUCUCCAUUAGAUAACUCCUUCCACUGUCUCCCUCCCCCGCUUUCUUACUUUCUGAGGGUUGGGAAGGUAAGAUGGGCCUUAGAGAGAAGCCAGGUUUGGGGAUGCAUACACCUGUUCUCACCGGUCUCUAACCAGUGCAUCUGUCUCUCUGCCUCAUCCCCACACCGCCCUGCCACCCCCAGUCUUCUGUCUAUUGGUUCCAGGCUGGAAGCAAGAGAUAAGGCUGGCCUCCUGUGCCCCAUUGCCUCUUGCGGUCGCACUAGUGUGGAAUUCUCGGGUGUCAAGG
B7: ENSMUSG00000031028.669|Tub (ssRNA)
RNA: GGGAGUUCUACAGUCCGACGAUCGCUUCGAUAUCCGCAUGCUAAUUUCUCUAGCUGAGAGCACACUUAGCCAGUUUUCACGCCUAGAACAUAUAUGUCGAUUUGCACAUGAUUGUCUUUUCCUAUUUUGGAGUGGUCAGACAUUUUAUUUUUGUUCAAAAUUAUCUGGAGUUUUAGACAAACUUGCAAAACUGUGCUUUUAUUAAGUGACUUUUUGAAUAAACUUUUUGGUAUUCUGAAGCAAAUGUAUUUAUUUAUUGGUAUGUGCAAUGACAAACUUGGUAUUUUCCCAUAAUGACAUUAUCUCUUGCGGUCGCACUAGUGUGGAAUUCUCGGGUGUCAAGG
B8: ENSMUSG00000061578.833|Ksr2 (ssRNA)
RNA: GGGAGUUCUACAGUCCGACGAUCGCUUCGAUAUCCGCAUGCUACUCACAGUUUCAAAGGGCUCAGUCCAUAGCUGCCUGACUCUGUGUUUCUAGGCCUUUCUUGAGGCAAGUGUUCAUCAUGAUAGUGUGAGGGUGAGGAGGAGUUUCUUCAUGGCAAACAGGAAGCAAAGAGCAAUACAGGAAAAGGUCAGGGGUGAGAUGUGUCAUUGCCACUUCCUCCAGCUAGGACCUUUGAGCAUCACAUUGUGAAGCCAUCCAGGGACUUGGGGGUUAGGUCAGAGGUAUCAAUACAUCUCCGGAAACUCUUGCGGUCGCACUAGUGUGGAAUUCUCGGGUGUCAAGG
B9: ENSMUSG00000061578.1473|Ksr2 (ssRNA)
RNA: GGGAGUUCUACAGUCCGACGAUCGCUUCGAUAUCCGCAUGCUAUAUGUGAAUAAAUGGAUGGAUGGAUGGAUUGAUUUGUGAAUGAAUGGAUGAAUGGAUGGGUAGGUGGGUGGAUGCAUAGGCAAGUAGAUGAAUGAAUAUGUGGGUAGAAGGGUGAGUGGGUGGAUGAAUGGAUGGAUAGGUUGGUAGGUUAAUGUAUUCGUGGAUGGGUGAAUGGAUGGAUGGAUAGAUAGAUGGGAAGGUGGAUGGACAGAUGGAUGGAUGGAUAGAUAGAUGGACAGGUGGUUGGUGGAUAAAUGAGUCUCUUGCGGUCGCACUAGUGUGGAAUUCUCGGGUGUCAAGG
B10: ENSMUSG00000061578.1466|Ksr2 (ssRNA)
RNA: GGGAGUUCUACAGUCCGACGAUCGCUUCGAUAUCCGCAUGCUAUAUGAAUGAAUGGAUGAAUGGAUGGGUGAAUGGAUGGAUAGGUAUGUGAAUAAAUGGAUGGAUGGAUGGAUUGAUUUGUGAAUGAAUGGAUGAAUGGAUGGGUAGGUGGGUGGAUGCAUAGGCAAGUAGAUGAAUGAAUAUGUGGGUAGAAGGGUGAGUGGGUGGAUGAAUGGAUGGAUAGGUUGGUAGGUUAAUGUAUUCGUGGAUGGGUGAAUGGAUGGAUGGAUAGAUAGAUGGGAAGGUGGAUGGACAGAUGGAUGCUCUUGCGGUCGCACUAGUGUGGAAUUCUCGGGUGUCAAGG

Sequence of TDP-43 (Q13148 whole entry): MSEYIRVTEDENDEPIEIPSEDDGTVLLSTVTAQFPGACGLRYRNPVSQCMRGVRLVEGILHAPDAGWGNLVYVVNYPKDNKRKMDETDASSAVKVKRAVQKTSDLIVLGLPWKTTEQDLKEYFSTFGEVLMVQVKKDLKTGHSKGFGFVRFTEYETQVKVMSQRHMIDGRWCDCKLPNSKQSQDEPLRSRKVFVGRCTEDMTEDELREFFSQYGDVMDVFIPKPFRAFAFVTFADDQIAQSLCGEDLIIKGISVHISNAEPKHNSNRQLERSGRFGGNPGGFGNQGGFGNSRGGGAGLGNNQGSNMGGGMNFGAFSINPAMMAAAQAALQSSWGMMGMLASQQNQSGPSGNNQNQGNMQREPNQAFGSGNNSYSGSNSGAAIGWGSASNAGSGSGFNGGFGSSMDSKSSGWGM

This experiment addresses TDP-43 (Homo sapiens, UniProt Q13148 1-414). As to the kind of experiment: RNA Bind-n-Seq with designed 260-mer pool; 25 mM Tris-HCl, 150 mM KCl, 3 mM MgCl2, BSA (printed 500 mg/mL), 20 units/mL SUPERase IN; pH not stated; 500 nM RNA pool, 1 h, 4 C; TDP-43 5, 50, 500 nM; high values mean tight binding. Particulars: protein: recombinant; tags: SBP (GST cleaved off with PreScission; pGEX-GST-SBP). Put shortly: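 Streptavidin beads captured recombinant SBP-tagged TDP-43 at 5, 50 or 500 nM, and the beads were incubated for 1 h at 4 °C with 500 nM of an in vitro-transcribed pool of 260-nt 3′ UTR oligos in 25 mM Tris-HCl, 150 mM KCl, 3 mM MgCl2, BSA and SUPERase IN. After washing, bound RNA was eluted with biotin, reverse transcribed, PCR-amplified and sequenced. Binding is reported as R, the mapped-read-normalized abundance of each oligo in the bound sample divided by its abundance in the input. Two independent protein batches served as duplicates.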
With B1, the binding signal was 0.384 R (bound/input frequency ratio).
For the molecule B2, the binding signal is 6.44 R (bound/input frequency ratio).
On to B3, for which the binding signal was 6.42 R (bound/input frequency ratio).
With B4, the binding signal is 7.3 R (bound/input frequency ratio).
In the case of B5, the binding signal is 8.98 R (bound/input frequency ratio).
For the molecule B6, the binding signal was 0.515 R (bound/input frequency ratio).
As for B7, the figure is 0.0963 R (bound/input frequency ratio); as for B8, 1.23 R (bound/input frequency ratio).
On to B9, for which the binding signal is 9.68 R (bound/input frequency ratio).
Take B10: the binding signal is 5.78 R (bound/input frequency ratio).

Values taken from publication PMC12864922, “TDP-43 directly inhibits mRNA accumulation in neurites through modulation of mRNA stability”.
